Measurements taken from PubChem BioAssay (NCI).
About 83,000 compounds went through this panel and 20% of them were active in at least one assay; those are over-represented in the sample as a whole.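 The endpoint reported here, percent growth, reads 100 for growth as untreated, 0 for no net growth and -100 for all cells dead.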 Values without a mark were called inactive. Activity calls are given as the source filed them. How the source made its calls: active means growth percent below 10; inactive means the rest.

How the values were obtained:
Assay in all cases: NCI-60 one-dose screen, 48 h (100 = growth as untreated, 0 = no growth, -100 = all killed)
Settings in all cases: 10 µM unless noted
SK-MEL-2 melanoma = test system: SK-MEL-2 melanoma
EKVX NSCLC = test system: EKVX NSCLC
SN12C renal = test system: SN12C renal
UO-31 renal = test system: UO-31 renal
TK-10 renal = test system: TK-10 renal
ACHN renal = test system: ACHN renal
CAKI-1 renal = test system: CAKI-1 renal
A498 renal = test system: A498 renal
CCRF-CEM leukemia = test system: CCRF-CEM leukemia
MOLT-4 leukemia = test system: MOLT-4 leukemia
SR leukemia = test system: SR leukemia
RPMI-8226 leukemia = test system: RPMI-8226 leukemia
OVCAR-8 ovarian = test system: OVCAR-8 ovarian
OVCAR-5 ovarian = test system: OVCAR-5 ovarian
OVCAR-4 ovarian = test system: OVCAR-4 ovarian
SK-OV-3 ovarian = test system: SK-OV-3 ovarian
IGROV1 ovarian = test system: IGROV1 ovarian
OVCAR-3 ovarian = test system: OVCAR-3 ovarian
HS 578T breast = test system: HS 578T breast
NCI/ADR-RES ovarian = test system: NCI/ADR-RES ovarian

Structure (SMILES) | growth (SK-MEL-2 melanoma) | growth (EKVX NSCLC) | growth (SN12C renal) | growth (UO-31 renal) | growth (TK-10 renal) | growth (ACHN renal) | growth (CAKI-1 renal) | growth (A498 renal) | growth (CCRF-CEM leukemia) | growth (MOLT-4 leukemia) | growth (SR leukemia) | growth (RPMI-8226 leukemia) | growth (OVCAR-8 ovarian) | growth (OVCAR-5 ovarian) | growth (OVCAR-4 ovarian) | growth (SK-OV-3 ovarian) | growth (IGROV1 ovarian) | growth (OVCAR-3 ovarian) | growth (HS 578T breast) | growth (NCI/ADR-RES ovarian)
COc1ncc(-c2ccc3ncnc(Nc4cccc(Cl)c4)c3c2)cc1NS(=O)(=O)CCN1CCOCC1 | -1.15% (active) | -20.7% (active) | 10.1% | -8.52% (active) | -19.6% (active) | 7.46% (active) | 1.1% (active) | -35.9% (active) | 22.5% | 2.58% (active) | 9.25% (active) | 12.7% | 16.9% | 6.39% (active) | 33.1% | -25.9% (active) | -36.9% (active) | 5.82% (active) | -21.1% (active) | 30.1%
Nc1ccc(S(=O)(=O)c2ccc(Cl)cc2)cc1 | 98.4% | 94.7% | 95.3% | 86.4% | 96.4% | 97.1% | 93.6% | 108% | 111% | 103% | 112% | 101% | 107% | 90.1% | 110% | 109% | 97.3% | 98.8% | 96% | 
ClC1=C(Cl)C(Cl)=C(Cl)C1=Cc1ccc(Cl)cc1Cl | -2.84% (active) | -19.8% (active) | -31.1% (active) | -81.8% (active) | -5.11% (active) | -75.7% (active) | -41.2% (active) | -89.6% (active) | 3.34% (active) | 4.59% (active) | 2.92% (active) | -10.7% (active) | 2.92% (active) | 8.75% (active) | 5.94% (active) | 38.5% | 7.32% (active) | -83.7% (active) | 11.6% | -34.8% (active)
COc1cccc2nc(Nc3ccc(NC(=O)c4ccc5ncccc5c4)cc3)ccc12 | 115% | 87.5% | 97.8% | 82.4% | 108% | 92.8% | 70.2% | 83.4% | 69.4% | 67.1% | 65.7% | 33.4% | 72.3% | 99.3% | 89.7% | 86.4% | 105% | 105% | 66.7% | 86%
COc1ccccc1OCC(=O)Nc1sc2c(c1C(N)=O)CCC2 | 37.5% | 99.9% | 64.2% | 26.5% | 104% | 32.2% | 63.7% | 67.1% | 24.3% | 26% | 65.2% | 66.2% | 76.9% | 107% | 83.2% | 69.9% | -10.4% (active) | 92.1% | 55.5% | 79.1%
COC(=O)CC/C(C)=N\Nc1ccc([N+](=O)[O-])cc1 | 57.3% | 59.2% | 81.9% | 35.5% | 63.3% | 36.2% | 41.4% | 77.3% | 35% | 34% | 34.6% | 51.8% | 59.1% | 79.4% | 76.3% | 62.5% | 74.2% | 88.3% | 81.7% | 78%
C/C(=N\NC(=O)CC#N)c1cc2cc(Cl)ccc2o1 | 96.4% | 33.6% | 93.1% | 108% | 114% | 96.1% | 89.2% | 111% | 70.2% | 87.4% | 84.8% | 90.2% | 109% | 105% | 91.5% | 98.8% | 96.8% | 102% | 14.9% | 110%
NC(=O)c1c(NC(=O)c2ccc3c(c2)OCO3)sc2c1CCC(=O)C2 | -57.8% (active) | 5.58% (active) | 8.18% (active) | -93.4% (active) | -20.2% (active) | -57.7% (active) | -80% (active) | -3.77% (active) | -33.3% (active) | -20.8% (active) | -19.6% (active) | -34.9% (active) | -15.9% (active) | -49.8% (active) | -70.8% (active) | -11.7% (active) | -17.1% (active) | -47% (active) | 16.7% | -6.35% (active)
C=C1C(=O)O[C@H]2[C@H]1CC/C(COC(=O)NCCc1cccc(OC)c1)=C\CC[C@@]1(C)O[C@@H]21 | 68.5% | 68.3% | 42.6% | 32% | 24.9% | -9.71% (active) | 8.84% (active) | 82.4% | 4.38% (active) | 11.5% | 0.839% (active) | 25.1% | 17.4% | 75.1% | 39.9% | 90.3% |  | -20% (active) | 57.9% | 80%
C=C1C(=O)O[C@H]2[C@H]1CC/C(Cn1cc(-c3ccc(N)cc3)nn1)=C\CC[C@@]1(C)O[C@@H]21 | 41.9% | -19.9% (active) | -7.63% (active) | -74.3% (active) | 17.9% | 3.22% (active) | 16.7% | 44.1% | -17.7% (active) | 5.77% (active) | 7.69% (active) | -8.22% (active) | -5.97% (active) | 38.4% | 13.6% | 83.8% | 18.4% | -30.7% (active) | 62.4% | 69.8%
O=S=Nc1ccc([N+](=O)[O-])cc1 | 98.4% | 96.9% | 98.7% | 78.3% | 84.9% | 80.8% | 78.9% | 79.2% | 101% | 91.2% | 90.3% | 102% | 104% | 87.2% | 101% | 103% | 103% | 98.3% | 95% | 99.4%
C=C1C(=O)O[C@H]2[C@H]1CC/C(COC(=O)NCCc1ccc(Br)cc1)=C\CC[C@@]1(C)O[C@@H]21 | 57.8% | 57.3% | 16.8% | -20.5% (active) | 25.9% | -60.1% (active) | 22.6% | 79.1% | 4% (active) | -19.1% (active) | -4.11% (active) | 2.82% (active) | 7.1% (active) | 39.6% | 30% | 97.2% |  | -71.8% (active) | 22.9% | 
C=C1C(=O)O[C@H]2[C@H]1CC/C(COC(=O)NCCc1ccc(OC)cc1)=C\CC[C@@]1(C)O[C@@H]21 | 63.4% | 53.3% | 11.7% | -82.8% (active) | -7.32% (active) | -6.86% (active) | -2.71% (active) | 62% | 3.44% (active) | 2.83% (active) | -4.05% (active) | 17.5% | 2.7% (active) | 30.9% | 17.4% | 89.3% |  | -29.6% (active) | 46% | 78.9%
C=C1C(=O)O[C@H]2[C@H]1CC/C(COC(=O)NCc1ccc(OC)cc1)=C\CC[C@@]1(C)O[C@@H]21 | 53.4% | 75.9% | 32.8% | 18.4% | 31.2% | 4.28% (active) | 15% | 89.4% | 3.72% (active) | 24.2% | -1.29% (active) | 25.8% | 21.5% | 78.2% | 41.2% | 84.8% |  | 5.71% (active) | 59.2% | 86.9%
CC1CCN(C(=O)CSc2nc3sc4c(c3c(=O)[nH]2)CCCC4)CC1 | 80.2% | 98.9% | 102% | 82.6% | 163% | 101% | 96.4% | 95.8% | 74.4% | 98.5% | 85.5% | 82.4% | 102% | 102% | 108% | 103% |  | 116% | 113% | 
C[N+](C)(C)c1ccc(CC2c3ccccc3-c3ccccc32)cc1 | 81.5% | 71.2% | 21.3% | 90.9% | 93.3% | 99.9% | 86.8% | 70.5% | 69.9% | 76.4% | 85% | 68.6% | 85.7% | 86.1% | 85.2% | 75.3% |  | 67% | 4.68% (active) | 107%
